Our source for the growth inhibition values is PubChem BioAssay (NCI).

Molecules are shown by their SMILES. About 79,000 compounds went through this panel and 15% of them were active in at least one assay; those are over-represented in the sample as a whole. Values without a mark were called inactive. Calls of active or inactive are those of the source. Cut-off read from the data, not from the text of the source: active = growth inhibition above about 70%; inactive = the rest.

Test [1] in a line: NCI Yeast Anticancer Drug Screen. Data for the rad50 strain (AID 155).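 Note: 0% = growth of vehicle-only cultures of the same strain.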 The conditions noted are these: S. cerevisiae rad50 strain growth inhibition, active compounds read high. The method, boiled down: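 Growth of the mutant yeast was measured after compound exposure and referenced to vehicle-treated cultures.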
Test [2] in a line: NCI Yeast Anticancer Drug Screen. Data for the mec2-1 strain (AID 157). The conditions noted are these: S. cerevisiae mec2-1 strain, active compounds read high. The method, boiled down: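 Strain: mec2-1 (DNA repair/cell cycle alteration). Compound exposure, then growth measured; inhibition expressed relative to vehicle.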
The nature of test [3]: NCI Yeast Anticancer Drug Screen. Data for the sgs1 mgt1 strain (AID 161).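 Note: 0% = growth of cultures given vehicle only.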 The conditions noted are these: S. cerevisiae sgs1 mgt1 strain, active compounds read high. In outline: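 Read-out: growth inhibition vs vehicle controls. Cells: mutant yeast strain deficient in DNA damage repair.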
A short description of test [4]: NCI Yeast Anticancer Drug Screen. Data for the cln2 rad14 strain (AID 165).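 Note: 0% = growth equal to vehicle treated cultures.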 The conditions noted are these: S. cerevisiae cln2 rad14 strain, active compounds read high. The method, boiled down:
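Compounds are applied to the cln2 rad14 yeast strain, and growth is then compared with that of vehicle-treated cultures to give inhibition.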

The nature of test [5]: NCI Yeast Anticancer Drug Screen. Data for the bub3 strain (AID 167). The conditions noted are these: S. cerevisiae bub3 mutant strain, active compounds read high. The method, boiled down: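 Whole-cell yeast assay. The mutant strain was incubated with compounds, and growth inhibition was determined by comparison with vehicle-treated cells.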
The nature of test [6]: NCI Yeast Anticancer Drug Screen. Data for the mlh1 rad18 strain (AID 175). The conditions noted are these: S. cerevisiae mlh1 rad18 strain growth inhibition, active compounds read high. The method, boiled down:
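Read-out is yeast growth inhibition, calculated against vehicle-only controls. The compound was applied to a strain engineered with DNA damage repair alterations.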

The mark [7] stands for this setting: at 5.0 µM (retest, dose inferred, filed as 0.5).
Setting [8] is: at 50.0 µM (retest, dose inferred, filed as 5.0).

Take `CCCSc1ncnc2nc(C)[nH]c12`: the growth inhibition is -1% in test [1] (setting [7]); -1% in test [1] (setting [8]); 6.9% in test [1] (at 50.0 µM); 3% in test [2] (setting [7]); -7% in test [2] (setting [8]); -14.5% in test [2] (at 50.0 µM). Also, the growth inhibition in test [3] (setting [7]) was -2%; in test [3] (setting [8]) it was -3%; in test [3] (at 50.0 µM), 2.25%; in test [4] (setting [7]), 0%; in test [4] (setting [8]), -1%; in test [4] (at 50.0 µM) it was 39.6%. Besides, the growth inhibition in test [5] (setting [7]) was -1%; in test [5] (setting [8]), -6%; in test [5] (at 50.0 µM), 1.85%; in test [6] (setting [7]), 0%; in test [6] (setting [8]), 0%; in test [6] (at 50.0 µM), -8.25%.
Take `COC(=O)c1cc(-c2c[nH]cc2C(=O)OCc2ccccc2)cn1S(=O)(=O)c1ccc(C)cc1`: the growth inhibition in test [1] (setting [7]) is 17%; in test [1] (setting [8]), 6%; in test [1] (at 50.0 µM), 92.5% (active); in test [2] (setting [7]) it was 18%; in test [2] (setting [8]), 11%; in test [2] (at 50.0 µM), 93.1% (active). The growth inhibition was 7% in test [3] (setting [7]); -6% in test [3] (setting [8]); 94.4% (active) in test [3] (at 50.0 µM); 2% in test [4] (setting [7]); 2% in test [4] (setting [8]); 88.9% (active) in test [4] (at 50.0 µM). The growth inhibition in test [5] (setting [7]) was -39%; in test [5] (setting [8]) it was 2%; in test [5] (at 50.0 µM) it was 87.3% (active); in test [6] (setting [7]) it was 24%; in test [6] (setting [8]), 22%; in test [6] (at 50.0 µM), 91.2% (active).
With `CCCCCC(C)(C)N=C=S`, the growth inhibition in test [1] (setting [7]) is 3%; in test [1] (setting [8]), 0%; in test [1] (at 50.0 µM), 7%; in test [2] (setting [7]), -1%; in test [2] (setting [8]), 2%; in test [2] (at 50.0 µM) it was -1.65%. Further, the growth inhibition is -1% in test [3] (setting [7]); -3% in test [3] (setting [8]); -1.85% in test [3] (at 50.0 µM); 5% in test [4] (setting [7]); 1% in test [4] (setting [8]); 10.3% in test [4] (at 50.0 µM). Also, the growth inhibition in test [5] (setting [7]) was 1%; in test [5] (setting [8]), 0%; in test [5] (at 50.0 µM) it was 8.3%; in test [6] (setting [7]) it was -5%; in test [6] (setting [8]), 1%; in test [6] (at 50.0 µM), -5.6%.
As for `OCC(O)C(O)C(O)C(/C=N/Nc1ccccc1)=N\Nc1ccccc1` (stereo not given), the growth inhibition is 4% in test [1] (setting [7]); -3% in test [1] (setting [8]); 51.4% in test [1] (at 50.0 µM); -1% in test [2] (setting [7]); -1% in test [2] (setting [8]); 4.95% in test [2] (at 50.0 µM). The growth inhibition is 20% in test [3] (setting [7]); 16% in test [3] (setting [8]); 70.7% (active) in test [3] (at 50.0 µM); -41% in test [4] (setting [7]); 4% in test [4] (setting [8]); -0.65% in test [4] (at 50.0 µM). The growth inhibition is 1% in test [5] (setting [7]); -89% in test [5] (setting [8]); 4.3% in test [5] (at 50.0 µM); 16% in test [6] (setting [7]); 4% in test [6] (setting [8]); 30.4% in test [6] (at 50.0 µM).
As for `CCCCCCCCCCSCCO`, the growth inhibition in test [1] (setting [7]) was 30%; in test [1] (setting [8]), 88% (active); in test [1] (at 50.0 µM) it was 92.7% (active); in test [2] (setting [7]), 51%; in test [2] (setting [8]) it was 92% (active); in test [2] (at 50.0 µM), 94% (active). Further, the growth inhibition is 99% (active) in test [3] (setting [7]); 93% (active) in test [3] (setting [8]); 93.5% (active) in test [3] (at 50.0 µM); 78% (active) in test [4] (setting [7]); 99% (active) in test [4] (setting [8]); 92.3% (active) in test [4] (at 50.0 µM). Further, the growth inhibition is 100% (active) in test [5] (setting [7]); 97% (active) in test [5] (setting [8]); 92.5% (active) in test [5] (at 50.0 µM); 42% in test [6] (setting [7]); 97% (active) in test [6] (setting [8]); 92.7% (active) in test [6] (at 50.0 µM).
For `CC(C)NCCCNc1nc(NCCCNC(C)C)c2nc(-c3ccccc3)c(-c3ccccc3)nc2n1`, the growth inhibition in test [1] (setting [7]) was 4%; in test [1] (setting [8]) it was 82% (active); in test [1] (at 50.0 µM) it was 52%; in test [2] (setting [7]), 1%; in test [2] (setting [8]) it was 88% (active); in test [2] (at 50.0 µM) it was 58.7%. Besides, the growth inhibition in test [3] (setting [7]) was -2%; in test [3] (setting [8]) it was 86% (active); in test [3] (at 50.0 µM) it was 53.4%; in test [4] (setting [7]) it was -3%; in test [4] (setting [8]), 56%; in test [4] (at 50.0 µM), 55.8%. Further, the growth inhibition in test [5] (setting [7]) was 0%; in test [5] (setting [8]), 35%; in test [5] (at 50.0 µM) it was 50.1%; in test [6] (setting [7]) it was 2%; in test [6] (setting [8]), 90% (active); in test [6] (at 50.0 µM) it was 57.2%.
Consider `CCCCc1c2c(nc3c1CCC/C3=C\c1ccccc1)C(=O)C(CN(C)C)CC2` (stereo not given), for which the growth inhibition in test [1] (setting [7]) was 16%; in test [1] (setting [8]), 96% (active); in test [1] (at 50.0 µM) it was 86.3% (active); in test [2] (setting [7]), 10%; in test [2] (setting [8]) it was 97% (active); in test [2] (at 50.0 µM) it was 89.1% (active). Further, the growth inhibition was 29% in test [3] (setting [7]); 97% (active) in test [3] (setting [8]); 86.5% (active) in test [3] (at 50.0 µM); 11% in test [4] (setting [7]); 96% (active) in test [4] (setting [8]); 86.8% (active) in test [4] (at 50.0 µM). For the same compound, the growth inhibition in test [5] (setting [7]) was 13%; in test [5] (setting [8]), 95% (active); in test [5] (at 50.0 µM), 84.5% (active); in test [6] (setting [7]), 11%; in test [6] (setting [8]), 96% (active); in test [6] (at 50.0 µM), 84.5% (active).
As for `CCOC(=O)/C(C#N)=C\c1cccc2ccccc12`, the growth inhibition was 13% in test [1] (setting [7]); 57% in test [1] (setting [8]); 84% (active) in test [1] (at 50.0 µM); 1% in test [2] (setting [7]); 91% (active) in test [2] (setting [8]); 92.3% (active) in test [2] (at 50.0 µM). Also, the growth inhibition in test [3] (setting [7]) was 5%; in test [3] (setting [8]), 75% (active); in test [3] (at 50.0 µM), 91.8% (active); in test [4] (setting [7]), -17%; in test [4] (setting [8]), 27%; in test [4] (at 50.0 µM), -12.4%. Moreover, the growth inhibition in test [5] (setting [7]) is -4%; in test [5] (setting [8]), 40%; in test [5] (at 50.0 µM), 96.2% (active); in test [6] (setting [7]), -2%; in test [6] (setting [8]) it was 94% (active); in test [6] (at 50.0 µM), 95.7% (active).
Turning to `CN(C)C(=O)/N=c1\ss/c(=N\C(=S)N(C)C)n1-c1ccccc1`, the growth inhibition is -1% in test [1] (setting [7]); 78% (active) in test [1] (setting [8]); 68.2% in test [1] (at 50.0 µM); -9% in test [2] (setting [7]); 56% in test [2] (setting [8]); 45.8% in test [2] (at 50.0 µM). For the same compound, the growth inhibition in test [3] (setting [7]) was 4%; in test [3] (setting [8]), 95% (active); in test [3] (at 50.0 µM) it was 72% (active); in test [4] (setting [7]) it was -17%; in test [4] (setting [8]), 29%; in test [4] (at 50.0 µM) it was 41.6%. Also, the growth inhibition was -8% in test [5] (setting [7]); 50% in test [5] (setting [8]); 68.5% in test [5] (at 50.0 µM); 9% in test [6] (setting [7]); 92% (active) in test [6] (setting [8]); 62.2% in test [6] (at 50.0 µM).
Turning to `O=C(NCCl)Nc1ccccc1`, the growth inhibition in test [1] (setting [7]) is -3%; in test [1] (setting [8]), 62%; in test [1] (at 50.0 µM), 57.7%; in test [2] (setting [7]), 5%; in test [2] (setting [8]) it was 82% (active); in test [2] (at 50.0 µM), 62.8%. Moreover, the growth inhibition in test [3] (setting [7]) is 8%; in test [3] (setting [8]) it was 86% (active); in test [3] (at 50.0 µM) it was 67.9%; in test [4] (setting [7]), 1%; in test [4] (setting [8]) it was 65%; in test [4] (at 50.0 µM), 17.9%. The growth inhibition in test [5] (setting [7]) was 6%; in test [5] (setting [8]), 79% (active); in test [5] (at 50.0 µM), 67.5%; in test [6] (setting [7]) it was 6%; in test [6] (setting [8]) it was 83% (active); in test [6] (at 50.0 µM) it was 66%.
